Data published in the supplement of paper PMC6555819.

How the values were obtained:
Assay in all cases: PBM binding z-score (relative to random genomic background probes); higher = stronger binding; sequences stand for … in GC…GCGATTGACAGCGTAGAATGAAGG
[1] = test system: FXR:RXRa (NR concentration 270 nM, RXRa partner concentration 90 nM)
In short: (§1)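 Custom Agilent 4×180K protein-binding microarrays carried double-stranded probes, each with a 34-nt variable region. These regions held direct-repeat seeds, single-nucleotide variants, half-site ablations and random human genomic background sequences. Ligand-free nuclear receptor dimers were incubated on the arrays for 1 h, antibodies against each partner (one per run) detected binding, and scanned fluorescence was regression-normalized. Binding z-scores take the random background probes as reference.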

[2] = test system: LXRa:RXRa (NR concentration 270 nM, RXRa partner concentration 90 nM)
In short: as §1

[3] = test system: LXRa homodimer (NR concentration 270 nM)
In short: as §1

[4] = test system: LXRb:RXRa (NR concentration 270 nM, RXRa partner concentration 90 nM)
In short: as §1

[5] = test system: LXRb homodimer (NR concentration 270 nM)
In short: as §1

[6] = test system: PPARa:RXRa (NR concentration 270 nM, RXRa partner concentration 90 nM)
In short: as §1

[7] = test system: PPARg:RXRa (NR concentration 180 nM, RXRa partner concentration 90 nM)
In short: as §1

[8] = test system: PPARg:RXRa 270nM:90nM, anti-RXR (NR concentration 270 nM, RXRa partner concentration 90 nM)
In short: as §1

[9] = test system: PPARg:RXRa 30nM:10nM, anti-RXR (NR concentration 30 nM, RXRa partner concentration 10 nM)
In short: as §1

[10] = test system: PPARg:RXRa 90nM:30nM, anti-RXR (NR concentration 90 nM, RXRa partner concentration 30 nM)
In short: as §1

[11] = test system: PPARg:RXRa DBDmut IVT, anti-RXR (DBD mutation: RXRa K156A/R161A, NR concentration 270 nM, RXRa partner concentration 90 nM)
In short: as §1

[12] = test system: PPARg:RXRa IVT, anti-PPARg (NR concentration 270 nM, RXRa partner concentration 90 nM)
In short: as §1

[13] = test system: PPARg DBDmut:RXRa IVT, anti-PPARg (DBD mutation: PPARg1 K132A/R137A, NR concentration 270 nM, RXRa partner concentration 90 nM)
In short: as §1

[14] = test system: PPARg DBDmut IVT, anti-PPARg (DBD mutation: PPARg1 K132A/R137A, NR concentration 270 nM)
In short: as §1

[15] = test system: PPARg homodimer (NR concentration 180 nM)
In short: as §1

[16] = test system: PXR:RXRa (NR concentration 270 nM, RXRa partner concentration 90 nM)
In short: as §1

[17] = test system: PXR homodimer (NR concentration 270 nM)
In short: as §1

[18] = test system: RARa:RXR (NR concentration 270 nM, RXRa partner concentration 90 nM)
In short: as §1

[19] = test system: RARa homodimer (NR concentration 270 nM)
In short: as §1

[20] = test system: RARb:RXRa (NR concentration 270 nM, RXRa partner concentration 90 nM)
In short: as §1

| Sequence | PBM binding z-score [1] | PBM binding z-score [2] | PBM binding z-score [3] | PBM binding z-score [4] | PBM binding z-score [5] | PBM binding z-score [6] | PBM binding z-score [7] | PBM binding z-score [8] | PBM binding z-score [9] | PBM binding z-score [10] | PBM binding z-score [11] | PBM binding z-score [12] | PBM binding z-score [13] | PBM binding z-score [14] | PBM binding z-score [15] | PBM binding z-score [16] | PBM binding z-score [17] | PBM binding z-score [18] | PBM binding z-score [19] | PBM binding z-score [20] |
| --- | --- | --- | --- | --- | --- | --- | --- | --- | --- | --- | --- | --- | --- | --- | --- | --- | --- | --- | --- | --- |
| ATCGAAAGATCGACGAGGTGAGTATACACCGTTT | -0.0851 | -0.16 | -0.368 | -0.346 | -0.329 | 0.0246 | 0.902 | -0.253 | 0.289 | 0.00942 | -0.646 | 0.27 | 0.0625 | 0.447 | -0.719 | -0.123 | 0.0422 | 0.105 | -0.0578 | -0.0508 |
| CCTACTGGGCCAAAAAGGTCATTGTTGCCGATAA | 3.25 | 4.03 | 2.95 | 4.03 | 0.141 | 4.47 | 2.62 | 4.03 | 1.19 | 2.96 | 3.95 | 3.99 | -0.0573 | -1.07 | 2.39 | 4.29 | 1.92 | 4.33 | 0.787 | 3.56 |
| ACTAGCAGGCCAAGGGTCAATCAAGATTAGTCCG | 3.02 | 2.94 | 0.134 | 2.96 | -0.379 | 4.64 | 8.14 | 7.68 | 6.29 | 8.3 | 1.29 | 3.74 | -0.502 | -0.4 | 1.86 | 3.34 | -0.202 | 4.28 | -0.127 | 3.33 |
| TAGCCTAGGTCATGTGCCAGTATACCACGCGAAC | 4.24 | 3.24 | 0.572 | 2.7 | 0.626 | 3.58 | 2.79 | 2.86 | 0.838 | 2.06 | 1.78 | 3.01 | 0.0994 | 0.0439 | 1.55 | 1.53 | -0.113 | 2.34 | -0.178 | 3.74 |
| ATACCAAGGTGATCTTGAGGTCGTTGATACTAAC | 2.36 | 2.49 | 1.86 | 1.92 | 0.411 | 1.91 | 0.527 | 0.843 | -0.161 | 0.624 | 0.853 | 1.45 | 0.8 | 0.628 | 1.02 | 3.3 | 2.03 | 2.54 | 0.867 | 1.71 |
| CCTACTGGGCCGAAAAGGTCATTGATGCCGATAA | 3.42 | 4.38 | 2.91 | 3.93 | 0.134 | 4.47 | 1.7 | 3.34 | 0.611 | 2.39 | 0.922 | 2.21 | -1.07 | -1.05 | 1.68 | 4.56 | 1.74 | 4.84 | 0.458 | 3.77 |
| CAGCCTAGGTCAGGGCCAGCATAGGAGGAACGTT | 1.52 | 0.758 | -0.392 | 0.314 | -1.18 | 1.98 | 0.816 | 1.02 | -0.543 | 0.19 | 1.28 | 1.44 | -0.858 | -1.51 | 0.398 | 0.0493 | -0.664 | 0.806 | -0.366 | 3.37 |
| GGATCGAGGGCAAGTTGATAGCAGAGTTTGATGG | 0.982 | 0.317 | -0.184 | 0.122 | 0.0808 | 1.42 | 0.962 | 0.758 | 0.0505 | 0.387 | 3.34 | 2.56 | -0.16 | -0.137 | 1.07 | 0.76 | 0.825 | 0.165 | 0.158 | 2.49 |
| AGAATGAGGTTATACGTAGATCAGTGAAGAAAGT | 1.96 | 1.82 | 0.00702 | 1.51 | 0.326 | 2.96 | 1.92 | 2.13 | 0.914 | 1.38 | 3.57 | 2.11 | 1.37 | 1.44 | 0.559 | 1.15 | 0.463 | 1.56 | 0.81 | 1.39 |
| CCTAGCAGGCCAATCTGGGTCACTTAAGGCTTGA | 0.716 | 1.48 | -0.236 | 0.733 | -0.723 | 2.96 | 1.68 | 2.03 | -0.218 | 1.33 | 4.27 | 5.04 | 0.275 | -0.588 | 1.03 | 1.16 | -0.589 | 1.62 | -0.727 | 1.55 |
| TGAATGAGGTTATAAGATCAGCGAACGTTGCAAA | 1.21 | 1.34 | -0.415 | 0.765 | -0.436 | 2.88 | 1.18 | 1.89 | 0.811 | 1.34 | 1.18 | 2 | 0.4 | -0.321 | -0.104 | 0.634 | -0.373 | 1.33 | -0.341 | 1.06 |
| TCTTGTAGATCAAGCCGGTTAAGAAAGCCTGAGT | 0.845 | 0.416 | -0.282 | 0.245 | -0.0874 | 0.538 | -0.597 | 1.31 | 2.88 | 1.97 | 1.95 | 0.218 | -0.157 | -0.013 | 0.0807 | 0.392 | 0.0295 | 0.402 | -0.0189 | 0.123 |
| CGTCAAAGTTCAACTAAGGTAACGAAAAGCACGC | 7.29 | 6.07 | 3.55 | 3.97 | 2.13 | 5.07 | 4.84 | 5.42 | 2.21 | 4.48 | 0.421 | 2.48 | 0.738 | 0.747 | 4.18 | 5.19 | 4.69 | 4.25 | 2.25 | 5.13 |
| TAGCCTAGATCATTGGGCCAGTATAGTACGCATC | -0.685 | -0.948 | -0.567 | -0.649 | -0.658 | -0.513 | 0.37 | -0.537 | -0.101 | -0.125 | 0.771 | 0.88 | 0.335 | -0.32 | -0.814 | -0.775 | -0.695 | -0.564 | -0.292 | -1.15 |
| CAAACTAGGTCAGGAAAGGTCAAAGTCGAATGAC | 6.17 | 6.74 | 6.35 | 6.12 | 1.93 | 6.08 | 8.46 | 6.82 | 4.45 | 6.88 | 7.59 | 8.02 | 3.96 | 1.14 | 6.11 | 6.57 | 2.16 | 6.83 | 3.88 | 5.36 |
